# AmpC inh detg – inhibitors of E. coli AmpC beta-lactamase with detergent; Potency, µM (series often up to 114 µM), hits mostly inhibitors; P00811; AID 485294; 370,000 tested, 0.041% active; AmpC hydrolysis of nitrocefin, absorbance 480 nm, 0.01% Triton; note: nearly all actives have a fitted effect of over 25% in size
# Target sequence (P00811 whole entry, looked up): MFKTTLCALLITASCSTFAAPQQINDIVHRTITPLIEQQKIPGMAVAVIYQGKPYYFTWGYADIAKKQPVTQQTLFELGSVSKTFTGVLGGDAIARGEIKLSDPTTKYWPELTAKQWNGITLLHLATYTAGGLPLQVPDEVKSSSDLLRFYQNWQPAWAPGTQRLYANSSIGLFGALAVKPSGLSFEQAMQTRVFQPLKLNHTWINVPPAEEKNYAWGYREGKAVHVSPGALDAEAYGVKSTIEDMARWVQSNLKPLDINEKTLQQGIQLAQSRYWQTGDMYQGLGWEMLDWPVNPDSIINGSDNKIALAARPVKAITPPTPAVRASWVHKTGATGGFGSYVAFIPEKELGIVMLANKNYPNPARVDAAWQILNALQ
#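 AmpC (5.3 nM in the dispensed reagent) in 20 mM phosphate pH 7.0 with 0.01% (detergent screen) or 0.0001% Triton X-100 was preincubated with compounds for 15 min at room temperature. Nitrocefin was then added from an 800 uM solution, and hydrolysis was followed at 480 nm.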
# CHX counter – affects cycloheximide protein synthesis inhibition readout, counter-screen. cell reporter, cycloheximide protein synthesis inhibition counterscreen. max response, %. 300,000 tested, 12% active; in the data active = max response mostly above about 13%, no sharp cut-off; inactive = mostly below about 14%; note: read at 38.3 µM for the half of the compounds with a filed dose
# Shiga inhibitor – blocks Shiga toxin action in Vero cells; 290,000 tested, 9.2% active; Vero cells, Shiga toxin protein synthesis inhibition reporter; inhibition, % at 38.7 µM; AID 2315; in the data active = inhibition mostly above about 28%, no sharp cut-off; inactive = mostly below about 43%
# NS1 inh – inhibitors of influenza NS1 protein function; Potency, µM (highest dose often 46.1 µM); 270,000 tested, 0.4% active; AID 2326; calls by dose curve; note: actives are rising curves; nearly all actives have a fitted effect of over 50% in size
#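 Compounds were scored for reversing the slow growth caused by influenza A NS1 in S. cerevisiae, measured by optical density at 600 nm. Assay medium contained 2% galactose at pH 6.0; NS1-free yeast of the same strain were the positive control.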
# AmpC no deterg – inhibitors of E. coli AmpC beta-lactamase without detergent | AmpC nitrocefin hydrolysis, absorbance 480 nm, 0.0001% Triton | Potency, µM (doses to about 57.1 µM), usual class: inhibitors | P00811 | 330,000 tested, 0.52% active; note: nearly all actives have a fitted effect of over 20% in size
#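 20 mM phosphate pH 7.0 + 0.01% (detergent screen) or 0.0001% Triton X-100; 5.3 nM AmpC reagent; cpd preinc 15 min RT; nitrocefin (800 uM stock) to start; A480 q20 s × 4 min; Activity was normalised to no-enzyme and no-compound control wells.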
# Hits are given with their value; - = inactive; ? = inconclusive; . = no result given; + = active, no number; ! = a repeat was not active; [ ] = another dose, or the depositor's remark. Only a selection was taken, and hits are over-represented in it overall. Unless noted, calls come from the whole dose curve; as a rule, active = well fitted curve in the direction sought with a large enough effect; inconclusive = small, poorly fitted or top-dose-only effect, or another doubt; inactive = no such curve, though single readings can be large; an effect the other way counts as inactive or inconclusive.
SMILES,AmpC inh detg,CHX counter,Shiga inhibitor,NS1 inh,AmpC no deterg
CN(C)S(=O)(=O)c1ccc(C(=O)OCCc2ccccc2)cc1,-,39.3,-,-,-
COc1cccc(/C=N/NC(=O)NC2CCCCC2)c1O,-,34,52,-,-
O=C(Nc1cccc(Cl)c1)OCc1cnc(Cl)s1,-,14.1,-,-,-
O=C(O)c1cc(N/N=C/c2c[nH]c3ccccc23)ccc1Cl,-,58.1,+,-,-
Cc1cc(C)c(C)c(OCC(=O)O/N=C(\N)c2ccccn2)c1,-,-,-,-,-
Cc1csc(NC(=O)/C=C/c2ccco2)n1,-,25,35,-,-
C=CCNc1nc(-c2ccc(OC)cc2OC)cs1,-,38.0,69.2,-,-
CCOc1ccc(NC(=O)CCS(=O)(=O)c2cccc3nonc23)cc1,-,.,.,.,.
O=[N+]([O-])c1cc(/C=N/N2CCN(c3ccccc3)CC2)ccc1Cl,-,-,-,-,-
Cc1ccc(O)c(NC(=O)c2cc(-c3ccccc3Cl)on2)c1,-,34,78,-,-
Cc1ccc(-n2c(=O)c3c(c4cc(C)ccc4n3C)n(CC(=O)N3CCCC3)c2=O)cc1,-,.,.,.,.
Cc1cccc(NC(=O)c2sc3nc(N)c(C#N)cc3c2N)c1,-,31.3,72.0,-,-
CSc1ccc(CN2CCN(C(=O)CC(C)C)CC2)cc1,?,-,.,-,-
C[C@H]1C=C(C(=O)NC2CC2)O[C@@H](OCc2ccc(CO)cc2)C1,-,12.8,-,-,-
CSc1ccccc1OCc1cc(C(=O)NC2CCOC2)no1 (stereo unspecified),-,49,49,-,-
Cc1ccc(NC(=O)NCCCN2CCCC2=O)c(C)c1,-,-,-,-,-
CCS(=O)(=O)N1CC(=O)N(c2ccc(C)c(C)c2)C(C)(C(=O)NC2CCCCCC2)C1 (stereo unspecified),-,.,.,.,.
Cc1cc2c(s1)c1cnn(Cc3cc(C(F)(F)F)cc(Cl)c3F)c(=O)c1n2C,.,-,-,.,.
Nc1c(C(=O)Nc2ccc3c(c2)OCCO3)nnn1Cc1ccc(F)cc1,-,.,.,.,-
O=C(/C=C/c1ccccc1)Nc1ccc(NC(=O)c2cccs2)cc1,-,-,-,-,-
N#Cc1ccc(CSc2ccccn2)c(Cl)c1,-,25,-,-,-
Cc1cc(NS(=O)(=O)c2ccc(NC(=O)/C=C/c3ccco3)cc2)nc(C)n1,-,-,-,-,-
CCCCN=C1NC(=O)C(CC(=O)NCCc2ccc(OC)cc2)S1 (stereo unspecified),-,-,-,-,-
Cc1ccc(NC(=O)N2CCN(c3nnc(C)c4c(C)n(-c5ccc(Cl)cc5)nc34)CC2)c(C)c1,-,.,.,.,.
COc1ccc(CCC(=O)Nc2ccc(C)c([N+](=O)[O-])c2)cc1,-,-,-,-,-
SMILES,AmpC inh detg,CHX counter,Shiga inhibitor,NS1 inh,AmpC no deterg
Cc1cc2[nH]c3ccccc3c2c(C)n1,-,36,37,-,-
O=C(NC(=S)Nc1ccc(N2CCOCC2)c(Cl)c1)C(c1ccccc1)c1ccccc1,-,-,-,-,-
COc1ccc(CCNC(=O)c2n[nH]c(=O)c3ccccc23)cc1,-,-,-,-,-
CN(C(=O)CCc1nc(-c2ccccc2F)no1)c1ccc(Cl)cc1,-,.,.,.,.
Cc1ccc2oc(=O)c3cnn(CC(=O)N4CCN(c5ccc(F)cc5)CC4)c3c2c1,-,.,.,.,.
Cc1ccc(C(=O)NCc2ccc3c(c2)CCO3)cc1C,-,22.3,56.9,-,-
Cc1cc(C(=O)Nc2nc3ccc(Cl)cc3s2)nn1C,-,24,92,-,-
Cc1cccc(C)c1NC(=O)c1ccc(OCc2c(C)noc2C)cc1,.,.,.,.,-
CC(Sc1nc2ccccc2s1)C(=O)NCc1ccc2c(c1)OCO2 (stereo unspecified),-,20.2,+,-,-
O=C(O)c1ccc(NC2=C(Cl)C(=O)c3ccccc3C2=O)cc1,-,-,-,-,-
COCC(C)NC(=O)c1cc2cccc([N+](=O)[O-])c2[nH]1 (stereo unspecified),-,-,-,-,-
Cc1nc(Cl)c2c(n1)N(CC(N)=O)C(=O)CO2,?,-,-,-,-
O=c1cnnc(N/N=C/c2cccs2)[nH]1,-,-,-,-,-
COc1cccc(-c2ccc(NC(=O)C3CCCN(Cc4nccn4C)C3)cc2)c1 (stereo unspecified),-,22,35,-,-
CC(C)N(Cc1nccn1C)C(=O)CCc1nnc(CCCc2ccccc2)o1,-,56.5,58.5,-,-
O=Cc1ccc(OCC(=O)Nc2ccccc2C(F)(F)F)cc1,-,25.3,-,-,-
O=C(Nc1ccccc1F)c1cnccn1,-,18,53,.,-
Cc1nc(-c2ccccc2)sc1C(=O)O,-,31,84,.,-
CSc1ccccc1OCc1cc(C(=O)NC2CCc3ccccc32)no1 (stereo unspecified),-,-,-,?,-
Cc1cc(NC(=O)c2cc3cccc([N+](=O)[O-])c3[nH]2)ccc1F,-,55.6,85.8,-,-
Cc1ccc2nc(-c3ccc(N4C(=NC(=O)CCC(=O)O)SC5CS(=O)(=O)CC54)cc3)sc2c1 (stereo unspecified),-,37,124,-,-
COc1ccc2[nH]cc(CCNC(=O)c3cnn(-c4ccccc4Cl)c3C3CCN(C(=O)OC(C)(C)C)CC3)c2c1,-,.,.,.,.
O=C(O)c1ccc(NC(=O)[C@H](Cc2ccc(O)cc2)NC(=O)c2ccccc2)cc1,.,-,-,.,.
CCOc1ccccc1CN1CCc2nc(N3CCN(C)CC3)ncc2C1,-,.,.,.,.
O=C(O)CSc1cc(-c2ccccc2)nc2ccccc12,.,.,.,-,.
SMILES,AmpC inh detg,CHX counter,Shiga inhibitor,NS1 inh,AmpC no deterg
OCCc1ccc(O)c(-n2nc3ccccc3n2)c1,?,22,59,-,-
CN(CC(=O)Nc1ccc(F)c(F)c1F)C(=O)c1ccc(=O)[nH]c1,-,38.5,50.1,-,-
Fc1ccc(-n2nnc(-c3ccccc3)n2)cc1,?,-,-,-,-
N#CC1=C(S)N(c2ccccc2)C(c2ccc(-c3ccc(Cl)c(Cl)c3)o2)NC1=O (stereo unspecified),-,-,-,-,10µM
CC(C)CCNC(=O)c1cccc(Nc2nc3ccccc3n3nnnc23)c1,-,.,.,.,.
COc1ccc(Cl)cc1S(=O)(=O)NC(C)C(=O)NCc1ccc2c(c1)OCO2 (stereo unspecified),?,-,-,-,-
CCN(CC)c1ccc(/C=C(\C#N)C(=O)c2ccc(Br)cc2)cc1,-,20,-,-,-
O=c1[nH]c(=S)n(Cc2ccco2)c(O)c1C=NCc1cccs1,-,-,-,-,18µM
CCOC(=O)C1=C(C)N=c2s/c(=C/c3ccccc3)c(=O)n2C1c1ccc(OC)c(OC)c1 (stereo unspecified),-,-,-,-,-
COc1ccc(Cl)cc1C(=O)NCC(c1ccco1)N(C)C (stereo unspecified),-,-,-,-,-
COc1ccc(-c2cc(C(=O)Nc3cc(C)ccc3O)no2)cc1,-,14,-,-,-
COc1ccc(CCc2nnc(CCC(=O)N(C)Cc3ccncc3C)o2)cc1,-,22,70,-,-
C/C(=N\NC(=O)c1ccncc1)c1cccc(NC(=O)c2ccc(C(C)(C)C)cc2)c1,-,27,66,-,-

# Screening results from PubChem BioAssay.
